Screening data from PubChem.
Hits are enriched below; roughly 5.2% of the tested compounds scored in any of these assays.
Coupling enz = qHTS Assay for Inhibitors of Fructose-1,6-bisphosphate Aldolase from Giardia Lamblia: Coupling assay counterscreen. coupling enzyme system counterscreen, AmpLite Red fluorescence. activity change, negative = inhibition, % at 58.2 µM, hits read low. 290,000 compounds, 0.67% hits. AID 2472, 2010; in the data active = activity change below about -30%
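Fluorescence at 525 nm excitation and 598 nm emission measured inhibition of the coupled detection system without aldolase. Compounds (at 57.5 uM final) were preincubated 10 min at room temperature with coupling enzyme reagent before a 20 min substrate/AmpLite Red step.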
Tau FP inhib = qHTS for Inhibitors of Tau Fibril Formation, Fluorescence Polarization; Microtubule-associated protein tau (Homo sapiens), P10636; K18 P301L tau heparin fibrillization, Alexa594 FP, 6 h; Potency, µM (doses to about 57.7 µM), for the others: top-dose activity, negative = inhibition, usual class: inhibitors; 280,000 compounds, 0.39% hits; AID 1468, 2008; also: potency is read from the fitted curve at half-maximal effect; nearly all actives have a fitted effect of over 55% in size
Target sequence (P10636 561-689 P618L limits assumed): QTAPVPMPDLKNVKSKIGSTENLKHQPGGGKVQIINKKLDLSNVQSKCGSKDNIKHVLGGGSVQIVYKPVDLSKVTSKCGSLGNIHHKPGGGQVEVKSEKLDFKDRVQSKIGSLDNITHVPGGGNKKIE
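Heparin (20 uM) drove fibril formation of recombinant tau K18 P301L, 15 uM unlabeled with 0.24 uM Alexa 594 label, for 6 hr at 37 C in 100 mM sodium acetate pH 7. Fluorescence polarization (555/632 nm) read 1 hr after 30 uM ThT.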
Tau fibril ThT = qHTS for Inhibitors of Tau Fibril Formation, Thioflavin T Binding | AID 1460, 2008 | recombinant tau K18 P301L, heparin-induced fibrillization, ThT fluorescence | 270,000 compounds, 2.1% hits | Potency, µM (titrated, usually from 57.4 µM), for the others: at the highest dose activity, negative = inhibition, actives largely listed as inhibitors; also: potency is read from the fitted curve at half-maximal effect; nearly all actives have a fitted effect of over 55% in size
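Recombinant human tau K18 fragment […] carrying P301L, 15 uM unlabeled plus 0.24 uM Alexa 594-labeled, was fibrillized with 20 uM heparin in 100 mM sodium acetate pH 7 for 6 hr at 37 C; 30 uM ThT fluorescence read after 1 hr.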
Tau fluor cs = Counterscreen qHTS for Inhibitors of Tau Fibril Formation, Fluorescence Polarization; tau K18 P301L (four-repeat tau fragment) Alexa594 fluorescence, heparin fibrillization; AID 1463, 2008; 280,000 compounds, 0.93% hits; Potency, µM (series often up to 57.7 µM), for the others: top-dose activity change, negative = decrease; also: potency is read from the fitted curve at half-maximal effect; nearly all actives have a fitted effect of over 55% in size
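Human K18 P301L tau (15 uM unlabeled plus 0.24 uM Alexa 594-labeled, final) in 100 mM sodium acetate pH 7 was mixed with compound and 20 uM heparin and incubated 6 hr at 37 C.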
Sfp inh = qHTS Assay for Inhibitors of Bacillus subtilis Sfp phosphopantetheinyl transferase (PPTase) | 4'-phosphopantetheinyl transferase ffp (Bacillus subtilis), Q9F4F7 | Biochemical Sfp PPTase activity, qHTS | Potency, µM, inactives show largest response in the series, negative = inhibition, hits mostly inhibitors | 310,000 compounds, 3.5% hits | AID 1490, 2009;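 also: the enzyme is Sfp with the accession as filed and its product quenches rhodamine fluorescence; potency is read from the fitted curve at half-maximal effect; 0% = enzyme reaction without inhibitor and -100% = no enzyme wells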
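After 15 min at room temperature with compound, 15 nM Sfp received 5 uM rhodamine-CoA plus 12.5 uM BHQ-2-ybbR (50 mM Hepes pH 7.6, 10 mM MgCl2). Rate came from the fluorescence difference over 30 min, ex 525/em 598 nm.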
Starred values were filed as active, the others as inactive; u = inconclusive; x = no result given; [ ] = dose if it differs, or a comment. Unless noted, calls follow the shape of the dose curve; as a rule, active = well fitted curve in the direction sought with a large enough effect; inconclusive = small, poorly fitted or top-dose-only effect, or another doubt; inactive = no such curve, though single readings can be large; an effect the other way counts as inactive or inconclusive. Unless noted, % is scaled to controls: 0 for no effect and ±100 for the full control effect.

SMILES	Coupling enz	Tau FP inhib	Tau fibril ThT	Tau fluor cs	Sfp inh
c1ccc(CCN(Cc2ccccc2)C2CCN(C3CCCC3)CC2)cc1	-20	1%	2%	-1%	50µM*
Cc1cc2c(c(=O)o1)C(C1C=CCCC1)C(C#N)=C(N)O2 (stereo not given)	-21	1%	-12%	-9%	-7%
C=CCn1c(SCc2ccccc2)nc2scc(-c3ccc(C)o3)c2c1=O	-1	0%	-12%	-11%	28µM*
CCc1ccccc1NC(=O)C1CCN(S(=O)(=O)c2ccc3[nH]c(=O)ccc3c2)CC1	x	3%	-6%	1%	x
CCOC(=O)C1=C(CSc2nc3c(cc2C#N)CN(C)CC3)OC(N)=C(C#N)C1c1ccc(Cl)cc1 (stereo not given)	0	-16%	20µM*	u	-31%
CCCc1cc(=O)[nH]c(SCC(=O)NC)n1	-1	-1%	0%	-1%	-8%
O=c1c(-c2ccco2)[n+]([O-])c2ccccc2n1OCc1ccccc1	0	-6%	-16%	-11%	u
CC1(C)Cc2c(C#N)c(N)sc(=S)c2CS1	-44*	-5%	18µM*	u	16µM*
Cc1ccc(/C=N/n2c(-c3ccco3)n[nH]c2=S)cc1	2	11%	-13%	-18%	-17%
CCCc1nnc(NC(=O)CSc2nc3ccccc3[nH]2)s1	0	0%	-3%	-3%	-14%
CCOC(=O)CSc1nc2c(sc(=S)n2-c2ccccc2OC)c(=O)n1-c1ccccc1OC	-13	x	x	x	10%
CCCCCn1c(SCCN2CCOCC2)nc2c1c(=O)[nH]c(=O)n2C	2	-13%	-8%	-10%	50µM*
Oc1ccc(N2CCN(CC(O)c3ccccc3)CC2)cc1 (stereo not given)	-19	x	x	x	50µM*
Cc1cccc(S(=O)(=O)c2c(N)n(Cc3ccco3)c3nc4ccccc4nc23)c1	0	-4%	u	u	u
O=c1[nH][nH]c(-c2ccccc2)c1C=Nc1ccccc1	4	-4%	-9%	-4%	3%
O=C(c1cnc2cc(-c3ccccc3)nn2c1)c1cc([N+](=O)[O-])ccc1O	x	5%	u	-18%	x
Cc1ccccc1OCCCN1C(=O)C(=O)c2cccc(C)c21	-14	-15%	22µM*	-21%	-25%
CCC/C=N/Nc1nnc(Cc2ccc(OC)c(OC)c2)c(=O)[nH]1	-1	x	x	x	45µM*
Cc1cc(NC(=O)c2cccn2-c2nnc(N3CCCCC3)s2)ccc1Br	x	-10%	-6%	-28%	x
COc1ccc(CNC(=O)CCc2c(C)nn(-c3ccc(N4CCOCC4)nn3)c2C)cc1	x	5%	-13%	-3%	x
COc1cc(/C=C2/C(=O)ON=C2c2ccccc2)ccc1O	0	13%	-2%	-1%	50µM*
C(=N\Nc1nc(-c2ccccc2)cs1)/c1ccco1	-5	u	14µM*	14µM*[quencher]	u
Nc1cccc2c1C(=O)N(CC(=O)NC13CC4CC(CC(C4)C1)C3)C2=O	2	-4%	13%	-6%	18%
O=C(O)c1cccc(NC(=S)NC(=O)c2ccc(-c3ccc(Cl)cc3)o2)c1	3	-3%	u	-8%	u
CC(=O)Nc1nc2n(n1)C(c1ccc(F)cc1)C=C(c1ccccc1)N2 (stereo not given)	-24	-12%	-6%	-6%	35µM*
Cc1cc(SCC(=O)c2cccc([N+](=O)[O-])c2)nc(=O)[nH]1	x	x	x	x	45µM*
Cc1cc(OCCCn2c(CCNC(=O)C3CCCCC3)nc3ccccc32)ccc1Cl	x	-8%	u	-16%	x
CC(=O)N1CCc2cc(C(=O)CN3CCN(C(=O)c4ccco4)CC3)ccc21	-5	-9%	u	-7%	18µM*
